Data taken from PubChem BioAssay (Tox21).
Values joined by “and” are separate entries in the source; they are usually repeats but may differ in a detail not shown here. Equal values may be shown once. Inconclusive results are not listed. A call without a number means that no potency is given here. Where a structure was tested more than once in an assay, its records may differ in their call. Active and inactive are the calls of the source. Unless noted, the call rests on the fitted dose curve; in most records, active means well fitted curve in the direction sought with a large enough effect in the repeat runs; inconclusive means weak or mixed curves; inactive means no such curve, though single readings can be large; an effect the other way counts as inactive or inconclusive.

Columns and labels:
[1] = A CellTox Green Cytotoxicity Assay to monitor cytotoxicity in HepG2 cells - 8 hour (AID 1224890); further: nearly all actives have a fitted effect of over 45% in size
Summary of the method: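 Continuous culture of HepG2 cells with a membrane-impermeant DNA dye; rising fluorescence marks dead cells. Compound exposure lasted up to 40 h at 37 C, with reads every 8 h from 0 h.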

[2] = qHTS assay to identify small molecule antagonists of the estrogen receptor alpha (ER-alpha) signaling pathway using the BG1 cell line in the presence of 0.1 nM 17-beta-estradiol - cell viability counter screen (AID 1259241); further: nearly all actives have a fitted effect of over 40% in size
Summary of the method: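 In this screen, hormone-deprived VM7Luc4E2 cells were seeded at 4,000 per well, dosed with compound and 0.1 nM estradiol final, and incubated 22 hr at 37C and 5% CO2; fluorogenic live-cell protease signal reported viability.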

[3] = qHTS assay to identify small molecule antagonists of the androgen receptor (AR) signaling pathway using the MDA cell line in the presence of 0.5 nM R1881 - cell viability counter screen (AID 1259242); further: nearly all actives have a fitted effect of over 45% in size
Summary of the method: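 Fluorescence from CellTiter-Fluor, which reports protease activity of live cells, was read 30 min after reagent addition to MDA-kb2 cells that had been incubated 16 hr with compound and 0.5 nM R1881.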

[4] = qHTS assay to identify small molecule HDAC inhibitors (AID 1259364); further: top concentration of the series differs between compounds; nearly all actives have a fitted effect of over 45% in size
Summary of the method: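 Endogenous HDAC class I/II activity was measured in wild-type HCT-116 cells by HDAC-Glo luminescence after 2 h compound treatment.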

[5] = qHTS assay to identify small molecule HDAC inhibitors - cell viability counter screen (AID 1259365); further: series mostly up to about 92 µM; nearly all actives have a fitted effect of over 50% in size
Summary of the method: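 Measured quantity is CellTiter-Glo luminescence from wild-type HCT-116 cells after compound incubation of 2hr at 37C, 5% CO2; reagent developed 30min at room temperature.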

[6] = qHTS assay to identify small molecule agonists of the sonic hedgehog signaling (Shh) pathway - cell viability counter screen (AID 1259366); further: nearly all actives have a fitted effect of over 50% in size; further: potency means the concentration at half of the fitted maximal effect
Summary of the method: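 In quantitative high-throughput format, 3T3 Gli1-Luc cells were exposed to compounds for 24hr and multiplexed for viability using CellTiter-Fluor, incubated 1hr at 37C before the fluorescence read.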

[7] = qHTS assay to identify small molecule antagonists of the sonic hedgehog signaling (Shh) pathway - cell viability counter screen (AID 1259367); further: nearly all actives have a fitted effect of over 55% in size; further: potency means the concentration at half of the fitted maximal effect
Summary of the method: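 NIH/3T3-derived Gli1-Luc reporter cells, 2,000/well, plated 4 hr before compound addition, then stimulated with conditioned medium for 24 hr at 37C. Viability measured in the same wells by CellTiter-Fluor fluorescence, reagent added at 23 hr for 1 hr.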

[8] = qHTS assay to identify small molecule agonists of the sonic hedgehog signaling (Shh) pathway (AID 1259368; calls by dose curve;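 further: NIH/3T3-derived 3T3Gli1-Luc cells carrying a stable Gli1-driven firefly luciferase reporter; series mostly up to about 92 µM; nearly all actives have a fitted effect of over 15% in size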)
Summary of the method: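 Luminescent signal was taken as a measure of Gli1-controlled luciferase expression in stably transfected NIH/3T3-derived cells that had been treated for 24 hr with compounds delivered in DMSO.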

[9] = qHTS assay to identify small molecule antagonists of the sonic hedgehog signaling (Shh) pathway (AID 1259369; calls by dose curve; further: nearly all actives have a fitted effect of over 45% in size; further: potency means the concentration at half of the fitted maximal effect)
Summary of the method: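 Screening used 3T3Gli1-Luc cells at 2,000 per well, compounds delivered in DMSO, and conditioned medium as agonist stimulus; plates incubated 24hr at 37 C and 5% CO2 before a 30min luciferase step.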

[10] = target: Estrogen receptor beta (Homo sapiens) (UniProt Q92731); test: qHTS assay to identify small molecule antagonists of the estrogen receptor beta (ER-beta) signaling pathway (AID 1259378; active means well fitted inhibition curve with a large enough effect in the signal ratio in the repeat runs, not every such curve was filed as active; the % refers to the signal ratio; further: potency means the concentration at half of the fitted maximal effect)
Sequence of Estrogen receptor beta (Homo sapiens) (Q92731 whole entry, looked up): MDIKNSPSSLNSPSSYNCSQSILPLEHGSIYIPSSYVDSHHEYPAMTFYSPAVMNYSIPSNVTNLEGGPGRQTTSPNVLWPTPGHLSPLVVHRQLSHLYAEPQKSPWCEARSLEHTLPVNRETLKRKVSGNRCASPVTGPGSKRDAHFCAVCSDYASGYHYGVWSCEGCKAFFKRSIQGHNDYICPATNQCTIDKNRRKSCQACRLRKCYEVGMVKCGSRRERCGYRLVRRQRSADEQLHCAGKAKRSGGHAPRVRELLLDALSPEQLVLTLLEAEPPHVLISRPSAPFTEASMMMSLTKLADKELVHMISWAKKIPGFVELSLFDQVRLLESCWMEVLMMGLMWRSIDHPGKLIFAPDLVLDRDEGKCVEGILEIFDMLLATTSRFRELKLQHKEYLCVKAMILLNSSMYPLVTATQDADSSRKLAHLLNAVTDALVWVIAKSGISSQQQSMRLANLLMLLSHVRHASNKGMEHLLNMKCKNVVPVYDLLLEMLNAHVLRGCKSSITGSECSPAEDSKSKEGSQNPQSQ
Summary of the method: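 ER-beta-UAS-bla HEK293T cells in 2% charcoal-stripped FBS medium treated with compound plus 1nM final 17-beta-estradiol for 16 hr at 37C. Beta-lactamase reporter read by FRET substrate fluorescence after 2 hours at room temperature.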

[11] = qHTS assay to identify small molecule agonists of the androgen receptor (AR) signaling pathway in the presence of an antagonist - cell viability counter screen (AID 1259379);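 further: MDA-kb2 human breast cancer cells carrying an MMTV luciferase reporter; series mostly up to about 92 µM; nearly all actives have a fitted effect of over 25% in size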
Summary of the method: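 In MDA-kb2 cells (human breast carcinoma, MMTV-luciferase), compounds at 15 concentrations plus 3.0uM nilutamide; 16 hr, 37C, 0% CO2; CellTiter-Fluor fluorescence read for viability.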

[12] = qHTS assay to identify small molecule agonists of the estrogen receptor beta (ER-beta) signaling pathway - cell viability counter screen (AID 1259380); further: nearly all actives have a fitted effect of over 30% in size; further: potency means the concentration at half of the fitted maximal effect
Summary of the method: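 Viability of ER-beta-UAS-bla HEK293T cells was determined by CellTiter-Glo luminescence following 16 hr treatment with test compounds at 37C.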

[13] = qHTS assay to identify small molecule agonists or antagonists of the thyroid stimulating hormone receptor (TSHR) signaling pathway - wild type cell line counter screen (AID 1259384; calls by dose curve)
Summary of the method: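 Wild-type Hek293 cells, 800/well, 18 h at 37C, then compound with Ro20-1724 for 30 min RT. cAMP by HTRF (cAMP-d2/anti-cAMP cryptate), 1 h RT, fluorescence read. 15 concentrations, triplicates.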

[14] = qHTS assay to identify small molecule antagonists of the estrogen receptor beta (ER-beta) signaling pathway - cell viability counter screen (AID 1259382); further: series mostly up to about 92 µM; nearly all actives have a fitted effect of over 55% in size
Summary of the method: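 Tox21 10K library tested in qHTS format on ER-beta-bla HEK293T cells stimulated with 1nM E2; 16 hr treatment at 37C. Same-well CellTiter-Glo luminescence served as the cell viability measure.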

[15] = qHTS assay to identify small molecule phospholipidosis (PLD) inducers (AID 1259344; active means well fitted curve in the direction sought with a large enough effect; an effect the other way counts as inactive or inconclusive)
Summary of the method: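 HepG2 cells, 900/well, treated with compound plus LipidTOX Red for 24 h at 37 C; amiodarone positive and DMSO negative controls. Fixed with paraformaldehyde/Hoechst, then high-content imaging scored LipidTOX pit count and integrated intensity per well and per cell.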

[16] = target: Estrogen receptor beta (Homo sapiens) (UniProt Q92731); test: qHTS assay to identify small molecule agonists of the estrogen receptor beta (ER-beta) signaling pathway (AID 1259377; active means well fitted activation curve with a large enough effect in the signal ratio in the repeat runs, not every such curve was filed as active; the % refers to the signal ratio)
Summary of the method: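 Reporter cells (HEK293T, ER-beta-UAS-bla) receive compounds or DMSO after a 6 hr pre-incubation. They then incubate 16 hr at 37C/5% CO2, and fluorescence from LiveBLAzer B/G substrate is measured after 2 hours at room temperature.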

[17] = target: Estrogen receptor (Homo sapiens) (UniProt P03372); test: qHTS assay to identify small molecule antagonists of the estrogen receptor alpha (ER-alpha) signaling pathway using the BG1 cell line in the presence of 0.1 nM 17-beta-estradiol (AID 1259244); further: potency means the concentration at half of the fitted maximal effect; nearly all actives have a fitted effect of over 50% in size
Sequence of Estrogen receptor (Homo sapiens) (P03372 whole entry, looked up): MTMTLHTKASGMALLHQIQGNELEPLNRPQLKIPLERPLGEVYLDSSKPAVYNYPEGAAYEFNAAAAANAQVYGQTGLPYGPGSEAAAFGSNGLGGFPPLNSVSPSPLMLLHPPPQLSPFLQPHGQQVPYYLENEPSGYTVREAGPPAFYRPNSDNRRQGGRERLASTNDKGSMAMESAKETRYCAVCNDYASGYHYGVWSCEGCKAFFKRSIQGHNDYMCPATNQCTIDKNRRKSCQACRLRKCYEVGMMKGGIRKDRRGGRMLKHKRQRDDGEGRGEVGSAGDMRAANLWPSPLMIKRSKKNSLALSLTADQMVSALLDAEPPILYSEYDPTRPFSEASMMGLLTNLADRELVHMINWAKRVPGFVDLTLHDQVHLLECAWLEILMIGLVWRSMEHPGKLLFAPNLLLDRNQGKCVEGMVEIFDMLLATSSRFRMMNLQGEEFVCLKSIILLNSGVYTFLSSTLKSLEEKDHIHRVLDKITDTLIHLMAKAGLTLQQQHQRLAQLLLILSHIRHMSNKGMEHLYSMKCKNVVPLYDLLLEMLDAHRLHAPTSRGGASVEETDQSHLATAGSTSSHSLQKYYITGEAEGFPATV
Summary of the method: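 Quantitative high-throughput screen in VM7Luc4E2 cells: compound plus 0.1 nM E2 (final), 22 h, 37C, 5% CO2; ONE-Glo added, 30 min room temperature, luminescence measured.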

[18] = target: Estrogen receptor (Homo sapiens) (UniProt P03372); test: qHTS assay to identify small molecule agonists of the estrogen receptor alpha (ER-alpha) signaling pathway in the presence of an antagonist (AID 1259383; calls by dose curve; further: top concentration of the series differs between compounds; nearly all actives have a fitted effect of over 15% in size)
Summary of the method: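 In VM7Luc4E2 cells, 4,000 per well, compounds at 15 concentrations were co-incubated 22hr at 37C with 10.0nM final ICI-182,780. Luminescence from the stably transfected 4×ERE-luciferase reporter was recorded 30min after ONE-Glo addition.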

Structure (SMILES)	Potency [1]	Potency [2]	Potency [3]	Potency [4]	outcome [5]	Potency [6]	Potency [7]	Potency [8]	Potency [9]	Potency [10]	Potency [11]	Potency [12]	outcome [13]	Potency [14]	outcome [15]	Potency [16]	Potency [17]	Potency [18]
C=CCc1ccc(OC)cc1	inactive	inactive	inactive	inactive	inactive	inactive	inactive	inactive	inactive	inactive	inactive	inactive	inactive					
c1ccc(N=Nc2ccccc2)cc1	inactive	inactive	inactive		inactive	inactive	inactive	inactive	inactive		inactive	inactive	inactive	inactive				
ClC1C(Cl)C(Cl)C(Cl)C(Cl)C1Cl (configuration not stated)	inactive	inactive	inactive	inactive	inactive	inactive	inactive	inactive	inactive	inactive	inactive	inactive and 27.3 µM (active) and 54.5 µM (active)	inactive	inactive	inactive			
COc1ccc(C(CN(C)C)C2(O)CCCCC2)cc1 (configuration not stated)	inactive	inactive	inactive	inactive	inactive	inactive	inactive	inactive	inactive		inactive	inactive	inactive	inactive	inactive			
CCC(CC)Nc1c([N+](=O)[O-])cc(C)c(C)c1[N+](=O)[O-]	inactive	inactive	inactive		inactive	inactive	inactive	inactive	inactive		inactive	61.1 µM (active)	inactive	inactive				
C=CCN(CC=C)C(=O)C(Cl)Cl	inactive	inactive	inactive	inactive	inactive	inactive	inactive	inactive	inactive	inactive	inactive	inactive	inactive			inactive		
CCCCN(CC)c1c([N+](=O)[O-])cc(C(F)(F)F)cc1[N+](=O)[O-]	inactive	inactive	inactive	inactive	inactive	inactive	inactive	inactive	inactive	inactive	inactive	inactive	inactive	inactive				
CCOCN(C(=O)CCl)c1c(C)cccc1CC	inactive	inactive	inactive		inactive	57.7 µM (active) and 30.6 µM (active)	54.5 µM (active)	inactive	18.3 µM (active) and 19.3 µM (active)	21.7 µM (active)		48.6 µM (active)	inactive				45.9 µM (active) and 48.6 µM (active)	inactive
